# Reference: PubChem BioAssay (NCATS)
# Records with an inconclusive call do not appear. Entries that show only a call come without a potency. A number with no mark means an inactive call. The source made the active and inactive calls. Unless noted, calls follow the shape of the dose curve; as a rule, active = well fitted curve in the direction sought with a large enough effect; inconclusive = small, poorly fitted or top-dose-only effect, or another doubt; inactive = no such curve, though single readings can be large; an effect the other way counts as inactive or inconclusive.
# Legend:
# [1] = qHTS to identify inhibitors of the type 1 interferon - major histocompatibility complex class I in skeletal muscle: primary screen against the NCATS Pharmaceutical Collection (AID 1347407);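 also: luminescence of HiBiT knocked into endogenous HLA-B as interferon-induced MHC class I level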
# How it was run: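 HLA-B HiBiT myoblasts, dexamethasone-free growth medium + 4 ng/ml IFN-b; compounds pinned 1 h after seeding, […] from 46 uM; 24 h, 37 C, 5% CO2; lytic HiBiT detection, 10 min RT, luminescence.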
# [2] = target: Protein phosphatase 1D (Homo sapiens) (UniProt O15297); assay: RapidFire Mass Spectrometry qHTS Assay for Modulators of WT P53-Induced Phosphatase 1 (WIP1) (AID 1347424);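 also: amount of dephosphorylated VEPPL-S-QETFS peptide product formed by WIP1; series mostly up to about 63 µM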
# How it was run: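 WIP1 (10 nM final) was preincubated 1 h at room temperature with compounds in Tris-HCl pH 7.5, 30 mM MgCl2, TCEP, EGTA, BSA; 2 uM VEPPL-pS-QETFS phosphopeptide was added for 5 min, quenched with formic acid, and dephosphorylated product quantified by RapidFire MS.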
# [3] = target: Protein phosphatase 1D (Homo sapiens) (UniProt O15297); assay: Rhodamine-PBP qHTS Assay for Modulators of WT P53-Induced Phosphatase 1 (WIP1) (AID 1347425)
# How it was run: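 Read-out: Rhodamine-PBP fluorescence (ex 525/em 598 nm) for released Pi, read each minute for 11 min after adding 10 uM VEPPL-pS-QETFS; signal taken as f1 minus pre-substrate f0. Enzyme 5 nM WIP1 with 1 hr room-temperature compound preincubation.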
# [4] = Primary qHTS for inhibitors of La Crosse Virus (LACV) - induced cell death in SH-SY5Y cells (AID 1508616);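 also: top concentration of the series differs between compounds; higher means more rescue of cells from virus-induced death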
# How it was run: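 Luminescent ATP readout (ATPLite 1step, 5 min room temperature) measured rescue from LACV-induced death after 6 days of infection at 0.01 MOI; normalized to infected DMSO wells and uninfected DMSO wells.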
# [5] = target: Calcium and integrin-binding protein 1 (Homo sapiens) (UniProt Q99828); assay: Primary qHTS for Identification of Calcium Integrin Binding Protein 1 (CIB1) Competitor (AID 1508620);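 also: GST tagged CIB1 binding a fluorescein labelled alphaIIb integrin peptide tracer; top concentration of the series differs between compounds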
# How it was run: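 Fluorescence polarization competition: CIB1-GST (1 uM final) preincubated with compound 15 min at room temperature, then FITC-labeled alphaIIb peptide (100 nM final) added for another 15 min. Polarization read at Ex 480/Em 540.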
# [6] = Primary qHTS for small molecule stabilizers of the endoplasmic reticulum resident proteome: Secreted ER Calcium Modulated Protein (SERCaMP) assay (AID 1508630)
# How it was run: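 GLuc-SERCaMP-expressing SH-SY5Y cells, pretreated 16 h with compound, are challenged with thapsigargin to empty ER calcium stores; after 4 h, coelenterazine is added directly to the medium and luminescence is imaged.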
# [7] = A High-Content qHTS Against Drug Library for the Identification of Small Molecules that Inhibit DYT1 Early Onset Primary Dystonia-Associated Cell Pathology (AID 1645839; calls by dose curve; also: series mostly up to about 46 µM)
# How it was run: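 Readout: %pathology, the punctate EGFP-TorsinA distribution from imaging, as the primary channel and cell count as the toxicity counterscreen. HEK293 Flp-In cells expressing delE TorsinA were induced with tetracycline and treated with compound for 48 h.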
# [8] = target: Cytochrome P450 2D6 (Homo sapiens) (UniProt P10635); assay: Cytochrome P450 family 2 subfamily D member 6 (CYP2D6) small molecule antagonists: luciferase biochemical (cell-free) qHTS assay (AID 1645840; active = well fitted curve in the direction sought with a large enough effect in the repeat runs; an effect the other way counts as inactive or inconclusive; also: nearly all actives have a fitted effect of over 55% in size; also: potency is read from the fitted curve at half-maximal effect)
# How it was run: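 P450-Glo luminescent screen: recombinant CYP2D6 enzyme–proluciferin substrate mix preincubated with compound 10 min at room temperature, then NADPH regeneration added for 1 h at room temperature. Detection reagent added for 20 min; luciferin light read as relative luminescence units.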
# [9] = qHTS to identify inhibitors of the type 1 interferon - major histocompatibility complex class I in skeletal muscle: primary screen against the NCATS Mechanism Interrogation Plate v5.0 (MIPE) Libary (AID 1347411); also: nearly all actives have a fitted effect of over 65% in size
# How it was run: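 Immortalized human C25cl48 myoblasts with HiBit knocked into endogenous HLA-B*08:01 were stimulated with 4.0 ng/ml IFN-beta and exposed to compounds (11-point 1:3 titration, top 46 uM final) for 24 hrs at 37 C; HiBiT lytic luminescence measured.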
# [10] = Counterscreen qHTS for small molecule stabilizers of the endoplasmic reticulum resident proteome: GLuc-NoTag assay (AID 1508627);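 also: SH-SY5Y cells given compound then 100 nM thapsigargin to empty ER calcium; series mostly up to about 76 µM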
# How it was run: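 SH-SY5Y cells stably expressing constitutively secreted GLuc (no SERCaMP tag) were pre-incubated 5 h, treated with compound for 19 h, then 100 nM thapsigargin for 4 h at 37C; medium GLuc read by coelenterazine luminescence.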
# [11] = Confirmatory qHTS for small molecule stabilizers of the endoplasmic reticulum resident proteome: Secreted ER Calcium Modulated Protein (SERCaMP) assay (AID 1508628);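 also: SH-SY5Y cells given compound 16 h then thapsigargin 100 nM for 4 h; series mostly up to about 76 µM; nearly all actives have a fitted effect of over 40% in size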
# How it was run: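 We seeded SH-SY5Y-GLuc-SERCaMP cells, added compounds (three concentrations in the primary run, eleven up to 76.6 uM in confirmation), incubated 16 h, depleted ER calcium with thapsigargin, and read luciferase 4 h later.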
# [12] = Cell Viability qHTS for small molecule stabilizers of the endoplasmic reticulum resident proteome (AID 1508629); conditions: cell viability counter-screen, 100 nM thapsigargin for final 4 h;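 also: compound exposure about 46 h in total before the viability read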
# Text: Assay Provider: Brandon K. Harvey Ph.D.
# National Institute on Drug Abuse, National Institutes of Health, Baltimore, MD
# Endoplasmic reticulum (ER) dysregulation is associated with human pathologies including neurodegenerative, cardiovascular, muscular, and diabetic conditions. Maintenance of ER calcium is critical for functions of the ER and its depletion can lead to loss of ER resident proteins, in a process termed exodosis. Therapeutic compounds capable of attenuating the redistribution of ER proteins under pathological conditions may slow or stop disease progression. To identify such compounds, we performed a quantitative high-throughput screen (qHTS) using the SERCaMP assay, which monitors secretion of ER resident proteins triggered by calcium depletion.
# SERCaMP was initially developed as a reporter of ER calcium homeostasis using a Gaussia luciferase with a modified signal peptide and carboxy-terminus (GLuc-SERCaMP), modifications that confer secretion of the reporter in response to ER calcium depletion (Henderson et al., 2014). The assay was used to screen 9,501 compounds, including a collection of drugs approved by the FDA (US), EMA (EU), NHI (Japan), and HC (Canada) regulatory agencies (Huang et al., 2011). Since the SERCaMP reporter reflects the exodosis phenomenon (Trychta et al., 2018a), compounds identified in the screen have the potential to prevent exodosis by different mechanisms such as stabilizing ER calcium or augmenting ERS retrieval.
# 1. Henderson, M.J., Wires, E.S., Trychta, K.A., Richie, C.T., and Harvey, B.K. (2014). SERCaMP: a carboxy-terminal protein modification that enables monitoring of ER calcium homeostasis. Mol Biol Cell 25, 2828-2839.
# 2. Huang, R., Southall, N., Wang, Y., Yasgar, A., Shinn, P., Jadhav, A., Nguyen, D.T., and Austin, C.P. (2011). The NCGC pharmaceutical collection: a comprehensive resource of clinically approved drugs enabling repurposing and chemical genomics. Sci Transl Med 3, 80ps16.
# 3. Trychta, K.A., Back, S., Henderson, M.J., and Harvey, B.K. (2018a). KDEL Receptors Are Differentially Regulated to Maintain the ER Proteome under Calcium Deficiency. Cell Rep 25, 1829-1840 e1826.
# SEQUENCE No. (1, 2, 3, etc.); […] (e.g., Cells, Incubation, Reagent, etc.); VALUE and DESCRIPTION.
# 1; Reagent; 5 uL; 1000 SH-SY5Y cells per wells
# 3; Compound; 23 nL; Control inhibitor / compound library
# 5; Reagent; 100 nM; Thapsigargin
# 7; Reagent; 5 uL; CellTiter-Glo (Promega)
# 8; Time; 10 min; room temperature
# 9; Detection; Luminescence; ViewLux imaging system
# NOTES (numbers refer to sequence above)
# 1; SH-SY5Y human neuroblastoma cells stably expressing GLuc-SERCaMP (SH-SY5Y-GLuc-ASARTDL) cells were seeded in 1,536 well white tissue culture treated plates (Corning, Cat# 7464) in DMEM-high glucose-sodium pyruvate (ThermoFisher Scientific, Cat #10569) supplemented with 10% bovine growth serum (Hyclone), 10 U/ml penicillin (Gibco), 10 ug/ml streptomycin (Gibco), and 20 mM HEPES.
# 2; Assay plates were incubated for 5 hr at 37C in a humidified incubator containing 5% CO2.
# 3; qHTS libraries (23 nl, final concentrations of 1.53 uM, 7.67 uM, 38.3 uM) or controls (neutral control: DMSO, positive control: dantrolene) were added using a Kalypsis pin-tool Robotic System equipped with 1536 pinheads.
# 4; Cells were then incubated for 42 hours at 37C, 5% CO2. […]
# 7; Cell viability was measured using the CellTiter-Glo Luminescent Cell Viability Assay (Promega). […]
# 9; Luminescence was measured using a ViewLux CCD imaging system (Perkin Elmer) equipped with clear filters.
# [13] = target: Cytochrome P450 3A4 (Homo sapiens) (UniProt P08684); assay: Cytochrome P450 family 3 subfamily A member 4 (CYP3A4) small molecule antagonists: luciferase qHTS assay (AID 1645841; active = well fitted curve in the direction sought with a large enough effect in the repeat runs; an effect the other way counts as inactive or inconclusive; also: nearly all actives have a fitted effect of over 45% in size)
# How it was run: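 P450-Glo CYP3A4 enzyme with proluciferin substrate was preincubated with DMSO-dissolved compounds for 10 min at room temperature. NADPH regeneration solution started a 1 h reaction. Detection reagent stopped it, and luminescence was read after 20 min.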
# Calcium and integrin-binding protein 1 (Homo sapiens), sequence (Q99828 whole entry, looked up): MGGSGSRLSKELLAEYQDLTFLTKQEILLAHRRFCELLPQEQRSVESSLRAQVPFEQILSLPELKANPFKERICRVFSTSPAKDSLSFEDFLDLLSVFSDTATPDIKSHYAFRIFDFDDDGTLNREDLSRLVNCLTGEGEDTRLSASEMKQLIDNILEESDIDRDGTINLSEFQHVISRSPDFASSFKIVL
# Protein phosphatase 1D (Homo sapiens), sequence (O15297 whole entry, looked up): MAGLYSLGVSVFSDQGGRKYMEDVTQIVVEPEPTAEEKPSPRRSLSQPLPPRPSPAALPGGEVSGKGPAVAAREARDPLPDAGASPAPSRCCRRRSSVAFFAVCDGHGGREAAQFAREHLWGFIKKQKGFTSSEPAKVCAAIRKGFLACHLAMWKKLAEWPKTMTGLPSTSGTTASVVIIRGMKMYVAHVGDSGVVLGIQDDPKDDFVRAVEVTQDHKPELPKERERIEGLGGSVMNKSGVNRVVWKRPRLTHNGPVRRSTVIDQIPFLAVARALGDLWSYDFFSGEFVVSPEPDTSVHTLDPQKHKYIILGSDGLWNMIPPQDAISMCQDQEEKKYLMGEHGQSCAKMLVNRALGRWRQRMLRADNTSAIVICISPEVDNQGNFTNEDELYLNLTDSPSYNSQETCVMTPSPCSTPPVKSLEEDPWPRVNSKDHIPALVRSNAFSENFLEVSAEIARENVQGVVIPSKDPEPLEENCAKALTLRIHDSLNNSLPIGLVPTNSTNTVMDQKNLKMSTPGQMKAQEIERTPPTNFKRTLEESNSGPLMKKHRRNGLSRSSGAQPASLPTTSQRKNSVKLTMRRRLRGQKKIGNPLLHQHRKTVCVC
# Cytochrome P450 3A4 (Homo sapiens), sequence (P08684 whole entry, looked up): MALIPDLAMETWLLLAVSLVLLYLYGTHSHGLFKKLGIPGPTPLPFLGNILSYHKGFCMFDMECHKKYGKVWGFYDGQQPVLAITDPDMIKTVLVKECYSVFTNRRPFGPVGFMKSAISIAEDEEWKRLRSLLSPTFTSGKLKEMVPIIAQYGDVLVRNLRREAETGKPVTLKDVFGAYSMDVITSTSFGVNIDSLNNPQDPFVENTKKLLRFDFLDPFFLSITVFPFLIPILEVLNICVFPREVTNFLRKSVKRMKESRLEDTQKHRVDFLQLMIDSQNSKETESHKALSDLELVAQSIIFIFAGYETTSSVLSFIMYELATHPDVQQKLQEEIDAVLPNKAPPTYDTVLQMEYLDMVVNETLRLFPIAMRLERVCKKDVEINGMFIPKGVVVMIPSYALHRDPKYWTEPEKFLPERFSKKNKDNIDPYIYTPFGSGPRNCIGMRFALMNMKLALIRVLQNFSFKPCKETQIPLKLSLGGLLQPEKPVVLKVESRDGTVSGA
# Cytochrome P450 2D6 (Homo sapiens), sequence (P10635 whole entry, looked up): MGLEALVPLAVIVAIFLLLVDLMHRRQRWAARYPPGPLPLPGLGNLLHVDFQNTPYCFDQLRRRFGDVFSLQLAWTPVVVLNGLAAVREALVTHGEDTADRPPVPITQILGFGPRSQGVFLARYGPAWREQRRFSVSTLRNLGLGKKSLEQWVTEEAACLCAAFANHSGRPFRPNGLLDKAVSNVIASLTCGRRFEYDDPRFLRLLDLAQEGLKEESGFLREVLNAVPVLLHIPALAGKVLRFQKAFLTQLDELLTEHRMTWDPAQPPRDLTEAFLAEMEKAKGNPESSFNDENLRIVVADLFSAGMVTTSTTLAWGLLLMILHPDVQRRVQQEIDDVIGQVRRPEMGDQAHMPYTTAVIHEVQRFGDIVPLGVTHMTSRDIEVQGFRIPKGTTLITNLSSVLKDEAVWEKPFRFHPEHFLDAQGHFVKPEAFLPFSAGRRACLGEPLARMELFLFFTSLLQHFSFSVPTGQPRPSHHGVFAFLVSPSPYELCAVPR
Compound,outcome [1],outcome [2],outcome [3],outcome [4],outcome [5],outcome [6],Potency [7],Potency [8],outcome [9],outcome [10],Potency [11],max response [12] [%],outcome [13]
NS(=O)(=O)c1cc2c(cc1C(F)(F)F)NCNS2(=O)=O,inactive,inactive,inactive,inactive,inactive,inactive,inactive,,,,,,
Cn1c([N+](=O)[O-])cnc1COC(N)=O,inactive,inactive,inactive,inactive,inactive,inactive,inactive,inactive,,,,,
Cc1ccsc1C(=CCCN1CCC[C@@H](C(=O)O)C1)c1sccc1C,inactive,,inactive,,inactive,,inactive,inactive,inactive,,,,
CCCC(O)C(CC)CO (stereo not given),inactive,inactive,inactive,inactive,inactive,,inactive,inactive,,inactive,inactive,29.3,
COc1ccc(C(=O)NCc2ccc(OCCN(C)C)cc2)cc1OC,inactive,inactive,inactive,inactive,inactive,inactive,inactive,inactive,,,,,
CC[C@]12CCCN3CCc4c(n(c5ccccc45)[C@@](O)(C(=O)OC)C1)[C@@H]32,inactive,inactive,inactive,inactive,inactive,inactive,inactive,11 µM (active),,,,,
Cn1cc(C(=O)[C@@H]2CCc3nc[nH]c3C2)c2ccccc21,inactive,inactive,inactive,inactive,inactive,,inactive,12.3 µM (active),,inactive,,11.5,
CCOC(=O)[C@H](CCc1ccccc1)N[C@@H](C)C(=O)N1CCC[C@H]1C(=O)O,inactive,inactive,inactive,inactive,,inactive,inactive,inactive,inactive,,,,
CCN1CC(CCN2CCOCC2)C(c2ccccc2)(c2ccccc2)C1=O (stereo not given),inactive,inactive,inactive,inactive,inactive,inactive,inactive,0.436 µM (active),,,,,
CCc1cccc(CC)c1NC(=O)CN(CC(=O)O)CC(=O)O,inactive,inactive,inactive,inactive,inactive,inactive,inactive,inactive,,,,,
COc1ccc2cc(CCC(C)=O)ccc2c1,inactive,inactive,inactive,inactive,inactive,inactive,inactive,,,,,,
O=C(CN1CCNCC1)NC1CCCCC1,inactive,inactive,inactive,inactive,inactive,inactive,inactive,inactive,,,,,inactive
CC(=O)Nc1ccc(OCCOCCOc2ccc(NC(C)=O)cc2)cc1,inactive,inactive,inactive,inactive,inactive,inactive,,inactive,,,,,
Cc1ccccc1N=Nc1ccc(N=Nc2c(O)ccc3ccccc23)c(C)c1,inactive,inactive,inactive,inactive,inactive,,inactive,,,,,,
CC(C)c1cc2c(cc1S(=O)(=O)O)[C@@]1(C)CCC[C@@](C)(C(=O)O)[C@@H]1CC2,inactive,inactive,inactive,inactive,inactive,,inactive,inactive,,,,,
CC(=O)Nc1ccccc1,inactive,inactive,inactive,inactive,inactive,inactive,inactive,inactive,,,,,
OCc1ccc(Cl)cc1Cl,inactive,inactive,inactive,inactive,inactive,inactive,inactive,inactive,,,,,inactive
C1CCN2C[C@@H]3C[C@@H](CN4CCCC[C@@H]34)[C@H]2C1,inactive,inactive,inactive,inactive,inactive,,inactive,,,,,,
COc1cc(O)cc(O)c1,inactive,inactive,inactive,inactive,inactive,inactive,inactive,inactive,,,,,
C[C@@H](N)C(=O)O,inactive,inactive,inactive,inactive,inactive,inactive,inactive,inactive,,,,,inactive
O=C(O)c1ccccc1C(=O)Nc1ccc(S(=O)(=O)Nc2nccs2)cc1,inactive,inactive,inactive,inactive,inactive,inactive,inactive,inactive,,,,,
NC(=O)c1ccc([N+](=O)[O-])cc1Cl,inactive,inactive,inactive,inactive,inactive,inactive,inactive,inactive,,,,,
CC(CSC(=O)c1ccccc1)C(=O)N1C[C@@H](Sc2ccccc2)C[C@H]1C(=O)O (stereo not given in full),inactive,inactive,inactive,inactive,inactive,inactive,inactive,inactive,,,,,
OC[C@@H](O)[C@@H](O)[C@H](O)[C@H](O)CO,inactive,inactive,inactive,inactive,inactive,inactive,inactive,inactive,,,,,
CNCc1ccccc1,inactive,inactive,inactive,inactive,inactive,inactive,inactive,11 µM (active),,,,,
NC(N)=NS(=O)(=O)c1ccc(N)cc1,inactive,inactive,inactive,inactive,inactive,inactive,inactive,inactive,,,,,inactive
